Screening results: PubChem BioAssay, Broad Institute
Sampled rows, rich in hits. Any-hit rate of the full collection: about 3.1%.
Casp6 inh = inhibitors of human caspase-6; P55212; purified caspase-6, Z-VEID-R110 cleavage fluorescence; inhibition, % at 12.5 µM; 0.53% of 350,000 active; AID 686996;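 active = mean inhibition across replicates at least about 35%, with every replicate also reaching that limit, limit read from the data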;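 also: 0% = median of neutral control wells and 100% = no fluorescence left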
SIRT5 inh = sirtuin-5 (human) deacylase inhibition; Purified SirT5, succinyl-peptide AMC, trypsin-coupled fluorescence; Q9NXA8; 1.1% of 330,000 active; inhibition, % at 15 µM; AID 652115; in the data active = inhibition above about 15%
Target sequence (Q9NXA8 whole entry, looked up): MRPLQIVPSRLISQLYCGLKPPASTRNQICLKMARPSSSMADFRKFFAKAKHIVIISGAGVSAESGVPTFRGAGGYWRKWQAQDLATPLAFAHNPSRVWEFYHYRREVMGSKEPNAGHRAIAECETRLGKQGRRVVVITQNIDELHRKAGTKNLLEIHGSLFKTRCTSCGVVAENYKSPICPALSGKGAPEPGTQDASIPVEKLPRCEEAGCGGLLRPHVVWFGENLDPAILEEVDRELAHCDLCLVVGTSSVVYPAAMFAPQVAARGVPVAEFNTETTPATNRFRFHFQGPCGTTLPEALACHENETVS
FGF22 binding = shifts melting point of recombinant human FGF22; 1.5% of 340,000 active; AID 651658; Q9HCT0; activity (Tm shift, normalised), % at 9.99 µM; recombinant FGF22 thermal shift, SYPRO orange fluorescence; percent of sucrose octasulfate shift, DMSO zero;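 active = mean Tm shift, scaled 0 neutral to 100 positive control, at about 1.3% or above, every replicate too, limit read from the data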
Target sequence (Q9HCT0 whole entry, looked up): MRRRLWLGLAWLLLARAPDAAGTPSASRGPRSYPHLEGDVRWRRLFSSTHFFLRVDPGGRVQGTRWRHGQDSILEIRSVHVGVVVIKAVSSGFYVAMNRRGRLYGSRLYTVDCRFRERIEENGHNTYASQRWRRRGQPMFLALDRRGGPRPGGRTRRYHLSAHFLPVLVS
ERAP1 inh = inhibitors of human ERAP1 aminopeptidase; 0.15% of 340,000 active; inhibition, % at 10.7 µM; recombinant ERAP1, Leu-AMC fluorescence, 60 min; AID 652197;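 active = mean replicate inhibition of at least 30%, or all replicates individually reaching that 30% level; inactive = mean below 30% and not every replicate reaching it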;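 also: 0% = neutral control wells and 100% = L-leucinethiol positive control wells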
Numbers without * were called inactive; · = no result given.

SMILES	Casp6 inh	SIRT5 inh	FGF22 binding	ERAP1 inh
O=C(Nc1ccc(C(F)(F)F)cc1)c1csc(-c2ccncc2)n1	-1	-1	43*	2
COc1cccc(S(=O)(=O)N[C@@H]2CC[C@H](CCNC(=O)Nc3cc(F)ccc3F)O[C@H]2CO)c1	-196	-1	0	-1
O=C(c1ccc2c(c1)OCO2)N1C[C@H]2[C@@H](c3ccccc31)[C@H](CO)N2Cc1ccccc1Cl	1	4	-1	-3
O=C(CCCN1C(=O)C(=Cc2ccc3c(c2)OCO3)SC1=S)Nc1ccc(C(=O)O)c(O)c1	32	34*	-41	·
CNC[C@H]1Oc2ccc(NS(=O)(=O)c3ccc(F)cc3)cc2CC(=O)N([C@@H](C)CO)C[C@H]1C	-1	5	0	-2
C[C@@H]1CN([C@@H](C)CO)C(=O)c2cc(NC(=O)Cc3ccccc3)ccc2O[C@@H](C)CCCCO[C@H]1CN(C)C	1	1	·	0
COc1ccccc1C#Cc1cnc2c(c1)C(=O)N([C@@H](C)CO)C[C@@H](C)[C@@H](CN(C)C(=O)c1ccc3c(c1)OCO3)O2	1	4	0	2
CS(=O)(=O)N1CC2(C1)[C@H](c1ccccc1)[C@@H](CO)N2Cc1ccccc1	0	-7	0	1
O=C(C[C@@H]1CC[C@@H](NS(=O)(=O)c2ccccc2)[C@@H](CO)O1)NCc1ccncn1	-2	4	0	-2
C/C(=N\NC(=O)c1cccc(F)c1)c1cccc(NC(=O)c2ccc(F)cc2)c1	2	-1	43*	2
S=C(NCCc1ccccc1)Nc1ccc(Cl)cc1	4	-2	1.5*	4
O=C(NC(Cc1ccccc1)C(=O)NC1CC1)OCc1ccccc1 (stereo not given)	-6	-3	0	3
C[C@H]1CN([C@@H](C)CO)S(=O)(=O)c2ccc(C#CC3CCCCC3)cc2O[C@@H]1CN(C)Cc1cccnc1	-2	18*	0	-1
CCCNC(=O)N1C[C@@H](C)[C@@H](OC)CN(C)C(=O)c2cc(NC(=O)CC)ccc2OC[C@H]1C	0	-1	0	3
O=C1CCC(=O)N1N1C(=O)C2C3c4ccccc4C(c4ccccc43)C2C1=O (stereo not given)	-3	-2	43*	0
Cc1ccc(NC(=O)CN2CCOCC2)cc1Cl	3	25*	0	3
CCOc1ccccc1C1NC(=O)c2ccccc2N1 (stereo not given)	-2	·	44*	-5
C[C@@H]1CN([C@@H](C)CO)C(=O)c2cccc(NC(=O)c3ccc(-c4nccs4)cc3)c2O[C@@H]1CN(C)Cc1ccccc1	·	15*	0	-2
O=C(/C=C\c1ccco1)Oc1cccc2cccnc12	60*	-43	0	-2
CO[C@H]1CN(C)C(=O)c2cc(NC(=O)c3ccc(-c4ccccc4)cc3)ccc2OC[C@@H](C)NC[C@@H]1C	-2	103*	0	-2
CC(C)(CO)CNC(=O)CCc1nnc(CCCc2ccccc2)o1	-2	3	43*	-2
CC(C)NC(=O)N(C)C[C@@H]1OCCCC[C@@H](C)Oc2ccc(NS(C)(=O)=O)cc2C(=O)N([C@H](C)CO)C[C@H]1C	-1	0	0	-3
CCc1nnc(NC(=S)Nc2ccccc2)s1	-3	-1	0	0
O=C1CN(C(=O)c2ccccc2F)C(c2ccccc2)c2cc(F)ccc2N1 (stereo not given)	0	-1	0	-2
O=C(C[C@@H]1C[C@H]2c3cc(NC(=O)C4CCC4)ccc3O[C@H]2[C@@H](CO)O1)NCc1ccc(Cl)cc1	2	0	0	0
SMILES	Casp6 inh	SIRT5 inh	FGF22 binding	ERAP1 inh
CCCCCCCCCCCCCCCC[n+]1ccc(/C=N/O)cc1	-88	-4	0	-2
C[C@@H]1CN([C@@H](C)CO)C(=O)Cc2cc(NS(=O)(=O)c3cccs3)ccc2O[C@H]1CN(C)CC1CCCCC1	1	15*	0	7
CCOC(=O)c1c(C)[nH]c(C(=O)COC(=O)COc2ccc(OC)cc2)c1C	1	0	44*	-4
COCC(=O)N1[C@H](CO)[C@@H](c2ccccc2)[C@H]1CNC(=O)c1ccccn1	8	7	0	0
O=C(c1cccnc1)N1CC(=O)N2[C@H](C1)[C@@H](c1ccc(C#CCC3CCCC3)cc1)[C@@H]2CO	0	-3	-1	-4
CC(C)(C)c1ccc(S(=O)(=O)NC(=O)C2(C)CCN2C(=O)C2CCCCC2)cc1 (stereo not given)	4	19*	0	1
CC(=O)OC1CCC2(C)C3CCC4(C)C(C(C)=O)CCC4C3CC3OC32C1 (stereo not given)	-1	·	43*	-1
CSc1nnc(-c2ccccc2)c(-c2ccccc2)n1	0	0	0	·
COc1ccc(OCCOc2ccc(S(=O)(=O)N3CCCC3)cc2[N+](=O)[O-])cc1	0	27*	0	-2
CC(C)CC#Cc1ccc2c(c1)O[C@H](CN(C)Cc1ccncc1)[C@@H](C)CN([C@@H](C)CO)S2(=O)=O	1	8	-1	1
COc1ccc(S(=O)(=O)Nc2ccc3c(c2)C(=O)N([C@@H](C)CO)C[C@@H](C)[C@H](CN(C)S(=O)(=O)c2ccc(C)cc2)OCCCC[C@@H](C)O3)cc1	-1	18*	-1	0
Cc1ccc(Nc2nc(N)c(C#N)c(CC#N)c2C#N)cc1	3	-2	44*	-1
CN(Cc1ccccc1)C(c1ccnc2ccccc12)c1nnnn1-c1ccc2c(c1)OCCO2 (stereo not given)	0	39*	0	0
COC(=O)[C@H]1[C@H](CO)[C@H]2Cn3c(ccc(-c4ccc(F)cc4)c3=O)[C@H]2N1C(=O)C1CCC1	-1	-4	0	1
O=C(NC1=NCCS1)c1ccc(Cl)c(S(=O)(=O)N2CCCC2)c1	1	2	43*	3
O=C(NCc1cn(-c2ccccc2)nc1-c1ccccc1)c1cccc([N+](=O)[O-])c1	-2	-3	43*	0
COc1cc(CN2CCN(c3ccccc3F)CC2)c([N+](=O)[O-])cc1OC	1	-1	44*	-4
